From PubChem
In the library only some 12% were active in any assay of this set; here they are far more common.
Pf growth 48h: inhibits P. falciparum growth in the first generation, 48 h; AID 504832; Potency, µM (top dose mostly 28.7 µM), for inactives: at the top dose activity change, negative = inhibition, hits mostly inhibitors; 5.9% of 310,000 active; P. falciparum luciferase growth in erythrocytes, 48 h; further: on the % scale 0 is the no-effect control and ±100 the full control effect
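Luciferase-expressing P. falciparum in infected erythrocytes (2% hematocrit, 0.1% parasitemia final) in RPMI 1640/0.5% Albumax were exposed to compound for 48 hours at 37 C, 5% CO2; growth read as luminescence.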
Pf growth 96h: P. falciparum growth inhibition at 96 hours; P. falciparum luciferase reporter growth, 96 h; Potency, µM (highest dose often 28.7 µM), for inactives: at the highest dose activity change, negative = inhibition, usual class: inhibitors; 6.9% of 320,000 active; AID 504834; further: on the % scale 0 is the no-effect control and ±100 the full control effect
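Parasite growth measured via integrated firefly luciferase reporter in P. falciparum. Infected erythrocytes at 2% hematocrit, 0.05% parasitemia final were treated 96 hours at 37 C under 5% CO2, and luminescence was read.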
Sm TGR inh: blocks Schistosoma mansoni thioredoxin glutathione reductase. Q962Y6. purified TGR, DTNB reduction, TNB absorbance 405 nm. Potency, µM (series often up to 114 µM), without a hit: at the top dose activity change, negative = inhibition, actives largely listed as inhibitors. 3% of 360,000 active. AID 485364; further: on the % scale 0 is the no-effect control and ±100 the full control effect; nearly all actives have a fitted effect of over 60% in size
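TGR 20 nM + NADPH 100 uM (dispensed conc.), cpd preinc 15 min RT; start with NADPH (500 uM addition) then DTNB (15 mM addition). Kinetic TNB absorbance, 405 nm filter. Four-parameter Hill fit across titration.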
SARS PLP yeast: inhibitors of SARS-CoV papain-like protease in yeast | S. cerevisiae expressing SARS-CoV PLpro, growth rescue | Potency, µM (titrated, usually from 32.9 µM), for inactives: at the highest dose activity, positive = growth rescue, actives largely listed as activators | 0.19% of 330,000 active; calls by dose curve; further: 0% is about no effect; nearly all actives have a fitted effect of over 55% in size
AmpC detergent: inhibitors of E. coli AmpC beta-lactamase with detergent. AmpC hydrolysis of nitrocefin, absorbance 480 nm, 0.01% Triton. Potency, µM (titrated, usually from 114 µM), for inactives: at the top dose activity change, negative = inhibition, hits mostly inhibitors. 0.041% of 370,000 active. P00811. AID 485294;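 further: 0% = no-compound wells and -100% = no-enzyme wells; nearly all actives have a fitted effect of over 25% in size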
Target sequence (P00811 whole entry, looked up): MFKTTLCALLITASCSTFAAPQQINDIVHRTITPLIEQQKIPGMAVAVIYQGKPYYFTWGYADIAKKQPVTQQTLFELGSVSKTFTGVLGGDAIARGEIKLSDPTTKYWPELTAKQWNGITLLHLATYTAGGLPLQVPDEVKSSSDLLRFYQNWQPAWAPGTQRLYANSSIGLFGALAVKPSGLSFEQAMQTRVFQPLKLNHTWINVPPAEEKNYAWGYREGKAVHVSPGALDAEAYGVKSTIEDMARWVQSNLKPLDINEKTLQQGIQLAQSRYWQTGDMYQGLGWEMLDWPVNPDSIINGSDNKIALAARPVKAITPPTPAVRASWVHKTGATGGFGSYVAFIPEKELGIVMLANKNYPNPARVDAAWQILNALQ
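20 mM phosphate pH 7.0 + 0.01% (detergent screen) or 0.0001% Triton X-100; 5.3 nM AmpC reagent; cpd preinc 15 min RT; nitrocefin (800 uM stock) to start; A480 q20 s × 4 min; Activity was normalised to no-enzyme and no-compound control wells.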
AmpC no deterg: inhibitors of E. coli AmpC beta-lactamase without detergent; AmpC nitrocefin hydrolysis, absorbance 480 nm, 0.0001% Triton; P00811; Potency, µM (highest dose often 57.1 µM), for inactives: top-dose activity change, negative = inhibition, usual class: inhibitors; 0.52% of 330,000 active;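 further: plate controls were no compound for no effect and no enzyme for full effect; nearly all actives have a fitted effect of over 20% in size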
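AmpC (5.3 nM in the dispensed reagent) in 20 mM phosphate pH 7.0 with 0.01% (detergent screen) or 0.0001% Triton X-100 was preincubated with compounds for 15 min at room temperature. Nitrocefin was then added from an 800 uM solution, and hydrolysis was followed at 480 nm.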
* hit, by the source's call; ? = inconclusive; nt = no result given; [ ] = dose if it differs, or a comment. Unless noted, the call rests on the fitted dose curve; in most records, active means well fitted curve in the direction sought with a large enough effect; inconclusive means small, poorly fitted or top-dose-only effect, or another doubt; inactive means no such curve, though single readings can be large; an effect the other way counts as inactive or inconclusive. Potency means the concentration at half of the fitted maximal effect.

SMILES	Pf growth 48h	Pf growth 96h	Sm TGR inh	SARS PLP yeast	AmpC detergent	AmpC no deterg
Cc1cc(=O)oc2cc(NC(=S)NCc3cccnc3)ccc12	-13%	?	40µM*	2%	2%	-35%
Cc1nn(-c2ccccc2)c(C)c1C(=O)OCC(=O)NCc1ccco1	-1%	24%	18µM*	-4%	3%	-11%
CC(C)(C)OC(=O)N1CCN(c2ccc(NC(=O)c3ccco3)cc2)CC1	7.4µM*	2%	-13%	-31%	-5%	23%
CC(=O)Nc1ccc(NC(=O)CCCCCN2C(=O)c3ccccc3C2=O)cc1	nt	-12%	-2%	16%	-3%	-7%
CCOC(=O)C1CCCCN1Cc1cccc(OC)c1OC (configuration not stated)	nt	57%	7%	6%	3%	-4%
COc1ccc(OC)c(C2NC(=O)NC(C)=C2C(=O)Nc2cc(C)cc(C)c2)c1 (configuration not stated)	nt	nt	-5%	nt	-9%	nt
CCOC(=O)c1ccc(NC(=O)c2nc(S(=O)(=O)Cc3ccccc3)ncc2Cl)cc1	36%	1%	8.9µM*	1%	-14%	-26%
Cc1ccc(-c2nnc(SCC(=O)N3CCCC3)o2)cc1C	11%	214%	-1%	-4%	?	67%
COc1ccc(N2C(=O)C3C4C=CC(CC4)C3C2=O)c([N+](=O)[O-])c1 (configuration not stated)	8%	6%	3%	-5%	-2%	-6%
CCN(CC)c1ccc(NC(=O)CN2CCN(CC(=O)Nc3ccc(OC)cc3)CC2)cc1	?	0%	-15%	-1%	-1%	25%
O=[N+]([O-])c1ccc(N/N=C/c2ccc(O)c(O)c2O)c(S(=O)(=O)N2CCOCC2)c1	?	-21%	nt	6%	-11%	-58%
COc1ccc(/C=C/C(=O)Nc2ccc3nc(N4CCC(C)CC4)cc(C)c3c2)cc1OC	nt	nt	0%	nt	10%	nt
CC(=O)c1ccc(N2CCN(C(=O)CCCCn3c(=O)[nH]c4ccccc4c3=O)CC2)cc1	nt	nt	6%	nt	7%	nt
O=C(NC(=S)NCCSc1ccccc1)c1cccnc1	53%	-25%	-35%	10µM*	0%	-6%
CC1CCCC(C)N1C(=C(Cl)Cl)C(=C1SCCS1)[N+](=O)[O-] (configuration not stated)	-29%	?	-7%	-7%	10%	-32%
CN(Cc1ccc(C(C)(C)C)cc1)C(=O)C1CSC2(C)CCC(=O)N12 (configuration not stated)	?	?	11%	-11%	11%	190%
Cc1ccc(Cl)cc1NC(=O)c1oc2ccc(S(=O)(=O)N3CCC4(CC3)OCCO4)cc2c1C	nt	nt	-15%	nt	-1%	nt
Cc1cc(O)c(C(=O)/C=C/c2ccccc2O)c(=O)o1	-17%	-17%	?	-4%	0%	-49%
COc1ccccc1OCCCN1C(=O)C(=O)c2cccc(C)c21	?	21%	3.2µM*	-5%	0%	3%
O=C(/C=C/c1ccc([N+](=O)[O-])cc1)c1ccco1	7%	?	-27%	1%	-10%	-13%
CCCC1Oc2ccccc2C(=O)N(CC(=O)c2ccc3c(c2)OCCO3)C1=O (configuration not stated)	4%	21%	-8%	-4%	-3%	-16%
Cc1cc(C)cc(N(CC(=O)NC(C)(C)C)C(=O)CCC(=O)Nc2ccccn2)c1	-9%	10µM*	-20%	-1%	3%	18%
Cc1ccn2c(NC(=O)c3ccco3)c(-c3ccccc3)nc2c1	-5%	4.1µM*	0%	10%	-5%	-19%
Nc1ccc(-c2nc3nc(N)nc(N)c3nc2-c2ccc(N)cc2)cc1	10µM*	?	6%	1%	4%	-17%
COc1ccc(CN2CCC(Cc3ccccc3)CC2)c(C)c1C	?	?	-7%	-1%	-4%	2%
SMILES	Pf growth 48h	Pf growth 96h	Sm TGR inh	SARS PLP yeast	AmpC detergent	AmpC no deterg
COc1ccc(/C=N\NC(=O)c2ccccc2OC)cc1COc1ccccc1C	13µM*	-7%	0%	1%	?	-11%
CCOc1ccc(NC(=O)Cn2c(=O)n(Cc3ccc4c(c3)OCO4)c(=O)c3ccc(C(=O)NC4CCCCC4)cc32)cc1	nt	nt	-10%	nt	2%	nt
CN(C)c1ccc(C2CNC(c3ccc(Cl)c([N+](=O)[O-])c3)c3[nH]c4ccccc4c32)cc1 (configuration not stated)	?	?	?	-1%	?	-21%
COC(=O)c1ccccc1OCC(=O)N1CCN(c2ccc(F)cc2)CC1	-3%	81%	11%	4%	3%	18%
Cc1noc(C)c1S(=O)(=O)N1CCCC(C(=O)NCCc2ccc(Cl)cc2)C1 (configuration not stated)	12µM*	nt	-7%	1%	-5%	0%
O=C1CCN(S(=O)(=O)c2ccc(Br)cc2)CCN1	51%	?	-5%	1%	4%	-6%
Brc1ccc(-c2ncc3ccccn23)cc1	32%	114%	28µM*	-14%	0%	-28%
Oc1oc(C=Nc2ccc(F)cc2F)c2ccccc12	0%	39%	50µM*	1%	7%	-28%
Cc1ccc(Cn2ccsc2=NC(=O)COC(=O)c2ccc(NC(=O)CC#N)cc2)cc1	13µM*	10µM*	-4%	0%	-14%	-41%
COc1ccc(N2CCN(S(=O)(=O)c3cnc[nH]3)CC2)cc1	9%	7%	16%	0%	-8%	0%
Cc1ccc(CNC(=O)Cn2ccc3ccccc3c2=O)o1	17%	63%	32µM*	2%	-10%	-13%
Cn1c(=O)c2sccc2n2c(CCCC(=O)NC3CCCCC3)nnc12	nt	nt	-5%	nt	-6%	nt
COC(=O)c1c(NC(=O)CCc2ccc(C)o2)sc(C)c1C	-9%	5%	40µM*	-18%	7%	-10%
Cc1ccc(O)c(NC(=O)c2ccc3c(c2)C(=O)N(Cc2ccco2)C3=O)c1	1%	16%	0%	-2%	-10%	44%
COc1ccc(S(=O)(=O)NCCS(=O)(=O)N2CCN(c3ccccc3F)CC2)cc1	nt	nt	-11%	nt	-5%	nt
Cc1c(C(=O)NCc2cccc(Cl)c2)sc2nc3n(c(=O)c12)CCCC3	nt	nt	14µM*	nt	27%	nt
OC(c1ccccc1)(c1ccc(F)cc1)C(c1ccccc1)N1CCOCC1 (configuration not stated)	38%	6.6µM*	10%	-19%	-4%	-6%
Cc1ccc2oc(=O)c3cc(C(=O)NCCCN4CCCC(C)C4)sc3c2c1 (configuration not stated)	4.1µM*	21%	0%	-2%	-2%	-5%
